Source: PubChem BioAssay AID1347087 (National Center for Advancing Translational Sciences (NCATS), 2019)
Inconclusive results are not listed. Values without a mark were called inactive. Calls of active or inactive are those of the source. The call rests on the fitted dose curve.

Assay: qHTS for Inhibitors of the Functional Ribonucleoprotein Complex (vRNP) of Lassa (LASV) Arenavirus: LASV Confirmatory Screen - GLuc reporter signal
Conditions: LASV minigenome vRNP, Gaussia luciferase reporter; series mostly up to 53.9 µM; activity, negative = inhibition: at the top concentration

Structure (SMILES)	Potency	activity, negative = inhibition
CC(=O)[C@H]1CC[C@H]2[C@@H]3CCC4=CC(=O)CC[C@]4(C)[C@H]3CC[C@]12C	21.7 µM (active)	–
CC(=O)OCC(=O)[C@@]12N=C(C)O[C@H]1C[C@H]1[C@@H]3CCC4=CC(=O)C=C[C@]4(C)[C@@H]3[C@@H](O)C[C@@]12C	–	-10.9%
COC(=O)c1nc(Cl)c(Cl)nc1N	4.85 µM (active)	–
CC1OC(=O)[C@@H](C(C)C)NC(=O)C(C(C)C)OC(=O)[C@H](C(C)C)NC(=O)C(C)OC(=O)[C@@H](C(C)C)NC(=O)C(C(C)C)OC(=O)[C@H](C(C)C)NC(=O)C(C)OC(=O)[C@@H](C(C)C)NC(=O)C(C(C)C)OC(=O)[C@H](C(C)C)NC1=O (stereo not given in full)	0.153 µM (active)	–
Cc1cccc(-c2[nH]c(C(C)(C)C)nc2-c2ccc3c(c2)OCO3)n1	3.43 µM (active)	–
O=C(CCCN1CCN(c2ccc(F)cc2)CC1)NC1c2ccccc2CSc2ccccc21 (stereo not given)	–	-7.57%
CCCCCC[C@H]1C(=O)O[C@H](C)[C@H](NC(=O)c2cccc(NC=O)c2O)C(=O)O[C@@H](C)[C@@H]1OC(=O)CC(C)C	0.0306 µM (active)	–
CCOC(=O)OCC/C(SC(=O)OCC)=C(\C)N(C=O)Cc1cnc(C)nc1N	–	-20.6%
CC[C@@]1([C@@H]2O[C@@H]([C@H]3O[C@@](O)(CO)[C@H](C)C[C@H]3C)C[C@H]2C)CC[C@H]([C@]2(C)CC[C@]3(C[C@H](O)[C@@H](C)[C@@H]([C@@H](C)[C@@H](OC)[C@H](C)C(=O)O)O3)O2)O1	0.335 µM (active)	–
CC(C)(C)C1CCC(CC2=C(O)c3ccccc3C(=O)C2=O)CC1 (stereo not given)	6.85 µM (active)	–
